Measurements published in the supplement of paper PMC3616981.

Compound: CC(C)c1cccc(C(C)C)c1N1C(=O)c2ccc(O)cc2C1=O
Test: reporter fold induction vs vehicle; higher = higher reporter activity
Protocol: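 Attagene multiplexed transcription-factor reporter assay (48 cis response elements and 25 trans nuclear-receptor constructs) treated with 5HPP-33 at 8 concentrations (0.091–200 µM). The response is fold induction of reporter activity relative to vehicle control. Cell line and time not stated in the paper; tested in ToxCast Phase II for this study.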

## MRE_CIS
0.091 µM
  reporter fold induction: 1.05
0.274 µM
  reporter fold induction: 0.983
0.823 µM
  reporter fold induction: 1
2.469 µM
  reporter fold induction: 0.924
7.407 µM
  reporter fold induction: 1.22
22.22 µM
  reporter fold induction: 1.2
66.67 µM
  reporter fold induction: 1.8
200 µM
  reporter fold induction: 3.72

## ISRE_CIS
0.091 µM
  reporter fold induction: 1.23
0.274 µM
  reporter fold induction: 0.874
0.823 µM
  reporter fold induction: 1.04
2.469 µM
  reporter fold induction: 0.962
7.407 µM
  reporter fold induction: 0.9
22.22 µM
  reporter fold induction: 0.883
66.67 µM
  reporter fold induction: 0.605
200 µM
  reporter fold induction: 0.362

## FoxA2_CIS
0.091 µM
  reporter fold induction: 1.02
0.274 µM
  reporter fold induction: 0.959
0.823 µM
  reporter fold induction: 1.04
2.469 µM
  reporter fold induction: 0.939
7.407 µM
  reporter fold induction: 1.05
22.22 µM
  reporter fold induction: 0.978
66.67 µM
  reporter fold induction: 1.28
200 µM
  reporter fold induction: 1.32

## THRa1_TRANS
0.091 µM
  reporter fold induction: 1.06
0.274 µM
  reporter fold induction: 1.01
0.823 µM
  reporter fold induction: 1.07
2.469 µM
  reporter fold induction: 1.3
7.407 µM
  reporter fold induction: 0.83
22.22 µM
  reporter fold induction: 0.993
66.67 µM
  reporter fold induction: 1.35
200 µM
  reporter fold induction: 0.658

## TCF_b_cat_CIS
0.091 µM
  reporter fold induction: 1.06
0.274 µM
  reporter fold induction: 0.944
0.823 µM
  reporter fold induction: 1.13
2.469 µM
  reporter fold induction: 1.06
7.407 µM
  reporter fold induction: 0.839
22.22 µM
  reporter fold induction: 0.671
66.67 µM
  reporter fold induction: 0.77
200 µM
  reporter fold induction: 0.204
